HCV inh: HCV inhibition; Huh7.5.1 HCVcc-Cre infection, luciferase reporter, 44 h; Potency, µM (top dose mostly 41.8 µM), inactives show at the highest dose activity change, negative = inhibition, actives largely listed as inhibitors; actives 3.4% (n = 340,000); AID 651820; further: potency means the concentration at half of the fitted maximal effect; on the % scale 0 is the no-effect control and ±100 the full control effect
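1,000 cells/well; 4 h culture; + compound; + HCVcc-Cre (~0.5 moi); 44 h; luciferase substrate, RT 15 min; read 15 sec.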
Sm TGR inh: blocks Schistosoma mansoni thioredoxin glutathione reductase; Q962Y6; Potency, µM (top dose mostly 114 µM), without a hit: at the top dose activity change, negative = inhibition, usual class: inhibitors; actives 3% (n = 360,000); purified TGR, DTNB reduction, TNB absorbance 405 nm; AID 485364; further: potency means the concentration at half of the fitted maximal effect; on the % scale 0 is the no-effect control and ±100 the full control effect; nearly all actives have a fitted effect of over 60% in size
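Kinetic colorimetric format: TGR-catalysed, NADPH-driven DTNB reduction monitored via TNB absorbance. Enzyme dispensed at 20 nM; compound exposure 15 min at room temperature before reaction start.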
SARS PLpro yeast: blocks SARS-CoV papain-like protease in a yeast assay; S. cerevisiae expressing SARS-CoV PLpro, growth rescue; Potency, µM (highest dose often 32.9 µM), inactives show at the top dose activity, positive = growth rescue, most hits filed as activators; actives 0.19% (n = 330,000); AID 485353; calls by dose curve; further: potency means the concentration at half of the fitted maximal effect; 0% is about no effect; nearly all actives have a fitted effect of over 55% in size
Pf growth 96h: inhibits malaria parasite growth, 96 h; P. falciparum luciferase reporter growth, 96 h; Potency, µM (titrated, usually from 28.7 µM), for inactives: top-dose activity change, negative = inhibition, hits mostly inhibitors; actives 6.9% (n = 320,000); further: potency means the concentration at half of the fitted maximal effect; on the % scale 0 is the no-effect control and ±100 the full control effect
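Two-generation exposure (96 h) targets delayed-death phenotype. Reporter parasites carrying integrated firefly luciferase, in red cells at 2% hematocrit and 0.05% parasitemia final, kept at 37 C, 5% CO2; luminescence loss indicates inhibition.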
Pf growth 48h: P. falciparum growth inhibition at 48 hours (one generation); P. falciparum luciferase growth in erythrocytes, 48 h; Potency, µM (series often up to 28.7 µM), for inactives: at the top dose activity change, negative = inhibition, actives largely listed as inhibitors; actives 5.9% (n = 310,000); AID 504832; further: potency means the concentration at half of the fitted maximal effect; on the % scale 0 is the no-effect control and ±100 the full control effect
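Luciferase-expressing parasites in RBCs, 2% Hct / 0.1% parasitemia final; RPMI 1640 + 0.5% Albumax; 37 C, 5% CO2, one generation; luminescence read-out, lower signal = inhibition.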
HCMV inh: inhibitors of human cytomegalovirus | HFF cells, HCMV-luciferase reporter, 72 h; hits give low values | activity change, negative = inhibition, % at 57.5 µM | actives 4.5% (n = 410,000) | AID 1259415; in the data active means activity change below about -60%; inconclusive means no clear call, values can overlap the other calls; inactive means above about -39%; further: on the % scale 0 is the no-effect control and ±100 the full control effect
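HFF cells seeded 16 h at 37C, treated with compounds, infected with luciferase-reporter HCMV at MOI 1 PFU/cell; luciferase read at 72 h post infection, normalized to buffer-only and Salinomycin controls.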
* = called active by the depositor; [ ] = another dose, or the depositor's remark. The list is not random: actives were taken first. Their share in the collection is about 15%. Unless noted, the call rests on the fitted dose curve; in most records, active means well fitted curve in the direction sought with a large enough effect; inconclusive means small, poorly fitted or top-dose-only effect, or another doubt; inactive means no such curve, though single readings can be large; an effect the other way counts as inactive or inconclusive.

Results for O=S(=O)(c1ccccc1)N1CCN=C1SCc1c(F)cccc1Cl ?
HCV inh: inconclusive; Sm TGR inh: 8%; SARS PLpro yeast: -1%; Pf growth 96h: inconclusive; Pf growth 48h: 8%; HCMV inh: -80*

What do the screens show for `Cc1ccc(CNC(=O)c2sc3nc[nH]c(=O)c3c2C)cc1`?
Sm TGR inh: 1%; HCMV inh: inconclusive

What do the screens show for `CSC1=C(C#N)C(c2ccc(C)s2)CC(=O)N1` (stereo not given)?
HCV inh: -3%; Sm TGR inh: -4%; SARS PLpro yeast: -3%; Pf growth 96h: 2.3µM*; Pf growth 48h: 12%; HCMV inh: -28

Results for CCOc1cc(NC(=S)NCCCN2CCOCC2)c(OCC)cc1NC(=O)C1CCCCC1 ?
HCV inh: -56%; Sm TGR inh: -27%; SARS PLpro yeast: 0%; Pf growth 96h: 27%; Pf growth 48h: 7%; HCMV inh: 16

How did CC(=O)c1ccc(NC(=O)CCSc2nc(-c3ccco3)cc(C(F)(F)F)n2)cc1 do in these assays?
Sm TGR inh: inconclusive; HCMV inh: 24

What do the screens show for `O=C(O)C1CCN(C(=O)c2ccccc2N2C(=O)[C@@H]3Cc4c([nH]c5ccccc45)C(c4cccc(Cl)c4)N3C2=O)CC1` (stereo not given in full)?
HCV inh: 4%; Sm TGR inh: -26%; SARS PLpro yeast: 4%; Pf growth 96h: 9.3µM*; Pf growth 48h: inconclusive; HCMV inh: -38

Results for COc1ccc(C2c3c4c(n(C)c3CCN2C)CCN(C)C4c2ccc(OC)cc2)cc1 (stereo not given) ?
HCV inh: 13µM*; Sm TGR inh: -8%; SARS PLpro yeast: 5%; Pf growth 48h: inconclusive; HCMV inh: -25

What do the screens show for `COc1ccc(COc2cc(-c3cccc(OC)c3)nc3ccc(NC(=O)c4ccccc4)cc23)cc1`?
HCV inh: inconclusive; Sm TGR inh: 0%; SARS PLpro yeast: 0%; Pf growth 96h: 12µM*; Pf growth 48h: 12µM*; HCMV inh: -26

How did O=C(Cc1cccc2ccccc12)N/N=C/c1ccc2cccc(O)c2n1 do in these assays?
HCV inh: inconclusive; Sm TGR inh: -10%; SARS PLpro yeast: 8%; Pf growth 96h: -13%; Pf growth 48h: 64%; HCMV inh: inconclusive

Results for Cc1ccc2cccc(OCC(=O)NCc3ccco3)c2n1 ?
HCV inh: -13%; Sm TGR inh: 45µM*; SARS PLpro yeast: 4%; Pf growth 96h: inconclusive; Pf growth 48h: -25%; HCMV inh: -29

What do the screens show for `COc1ccc(O)c(C(=O)c2cnc3onc(C)c3c2)c1`?
HCV inh: 14%; Sm TGR inh: -10%; SARS PLpro yeast: -1%; Pf growth 96h: 9.3µM*; Pf growth 48h: inconclusive; HCMV inh: 40

What do the screens show for `CCOC(=O)N1CCN(C(=O)c2cc(COc3cccc(C(C)=O)c3)on2)CC1`?
HCV inh: 17%; Sm TGR inh: -9%; SARS PLpro yeast: -3%; Pf growth 96h: -10%; Pf growth 48h: -9%; HCMV inh: 36

How did O=C(CCCN1C(=O)/C(=C\c2ccccc2)SC1=S)Nc1ccc(O)cc1 do in these assays?
HCV inh: inconclusive; Sm TGR inh: 0%[57.1 µM]; SARS PLpro yeast: -1%; Pf growth 96h: 3%; Pf growth 48h: inconclusive; HCMV inh: -96*

Results for Clc1ccc(CNc2ncccn2)cc1 ?
HCV inh: 10%; Sm TGR inh: 5%; SARS PLpro yeast: 1%; Pf growth 96h: 68%; Pf growth 48h: 15%[0.00184 µM]; HCMV inh: inconclusive

What do the screens show for `CCOC(=O)c1ccc(NC(=O)N2CCN(CCc3ccccc3)CC2)cc1`?
HCV inh: inconclusive; Sm TGR inh: -5%; SARS PLpro yeast: -1%; Pf growth 48h: inconclusive; HCMV inh: 110

How did COc1cc2ccccc2cc1C(=O)N1CCN(c2nc3ccc(F)cc3s2)CC1 do in these assays?
Sm TGR inh: 6%; HCMV inh: -64*

How did Cc1cc(CNC(=O)c2cc(-c3ccccc3)nc3ccccc23)nn1C do in these assays?
HCV inh: -13%; Sm TGR inh: 13%; SARS PLpro yeast: 0%; Pf growth 96h: 1%; Pf growth 48h: -12%; HCMV inh: 0

What do the screens show for `O=C1C(NS(=O)(=O)c2ccc(Br)cc2)=C(N2CCCCC2)C(=O)c2ccccc21`?
HCV inh: inconclusive; Sm TGR inh: -18%; SARS PLpro yeast: 0%; Pf growth 96h: 9.3µM*; Pf growth 48h: 12µM*; HCMV inh: 6

What do the screens show for `CC1CCc2sc(C(=O)NC3CCCCC3)cc2C1` (stereo not given)?
HCV inh: -15%; Sm TGR inh: -15%; SARS PLpro yeast: 1%; Pf growth 96h: 19%; Pf growth 48h: -18%; HCMV inh: 8

How did Cc1ccc(OCCn2c(-c3ccc(Cl)cc3)nc3ccccc3c2=O)c(C)c1 do in these assays?
Sm TGR inh: -2%; HCMV inh: -21

How did O=C(c1ccco1)N1N=C(c2ccc(Br)cc2)CC1c1ccco1 (stereo not given) do in these assays?
HCV inh: inconclusive; Sm TGR inh: -18%; SARS PLpro yeast: 2%[6.58 µM]; Pf growth 96h: inconclusive; Pf growth 48h: inconclusive; HCMV inh: 147

What do the screens show for `COc1cc2ccc(=O)oc2cc1O`?
HCV inh: 13%; Sm TGR inh: -4%; SARS PLpro yeast: 5%; Pf growth 96h: 4%; Pf growth 48h: 15%; HCMV inh: 0

How did Fc1cccc(F)c1[B-](F)(F)F do in these assays?
HCV inh: -3%[8.37 µM]; HCMV inh: -4

Results for Cc1ccc(C(=O)Nc2ccccc2N2CCCCC2)o1 ?
HCV inh: inconclusive; Sm TGR inh: -20%; SARS PLpro yeast: -1%; Pf growth 96h: 3%; Pf growth 48h: 2%; HCMV inh: -61*
